PubChem BioAssay (NCATS)
Several values for one entry are separate records, joined by “and”; a condition that tells them apart may be missing. Equal values may be shown once. Inconclusive results are not listed. Unmarked numbers belong to inactive results. Activity calls are given as the source filed them. The call rests on the fitted dose curve; in most records, active means well fitted curve in the direction sought with a large enough effect; inconclusive means small, poorly fitted or top-dose-only effect, or another doubt; inactive means no such curve, though single readings can be large; an effect the other way counts as inactive or inconclusive.

Tests used:
[1] = molecular target: Cellular tumor antigen p53 (Homo sapiens) (UniProt P04637); assay: Primary qHTS for small molecule compounds that upregulate eGFP-tagged delta133p53alpha (in N-terminal) cells. (AID 2060322); conditions: NCI-H358 eGFP-delta133p53alpha fluorescence, 24 h; activation: hits give high values; further: nearly all actives have a fitted effect of over 75% in size;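 on activation: series mostly up to about 56 µM; 0% = DMSO vehicle and 100% = reference activator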
Summary of the method: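 NCI-H358 cells pre-induced 24 h with 10 ng/ml doxycycline to express N-terminal eGFP-delta133p53alpha, then dosed 24 h at 37C without doxycycline; fixed, Hoechst-stained, GFP intensity by laser scanning cytometry, normalized to DMSO (0%) and 57.5 uM 5-azacytidine (100%).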

[2] = BET inhibitor-based combinations targeting novel dependencies in MECOM-rearranged (r) AML: SET-2 cell line (AID 2202231); conditions: SET-2 AML cells viability, CellTiter-Glo luminescence, 48 h; viability: hits give low values, concentration not given here; further: nearly all actives have a fitted effect of over 35% in size;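 on viability: plate controls were DMSO treated cells for no effect and wells without cells for full effect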
Summary of the method: (§1)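 Readout: CellTiter-Glo luminescence. Exposure: 48 h, 11 concentrations, 500 cells/well. Metric: AUC and within-line Z-AUC after DMSO/empty-well normalization.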

[3] = BET inhibitor-based combinations targeting novel dependencies in MECOM-rearranged (r) AML: OCI-AML3 cell line (AID 2202232); conditions: Potency: OCI-AML3 viability; further: nearly all actives have a fitted effect of over 35% in size;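 on viability (% of control): series mostly up to about 46 µM; plate controls were DMSO vehicle wells for no effect and wells without cells for full effect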
Summary of the method: as §1

[4] = BET inhibitor-based combinations targeting novel dependencies in MECOM-rearranged (r) AML: MV-4-11 cell line (AID 2202233); further: nearly all actives have a fitted effect of over 45% in size;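 on viability, % of control: plate controls were DMSO for no effect and blank wells for full effect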
Summary of the method: (§2)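 Seeding density was 500 cells/well, and drug exposure lasted 48 hr under standard culture conditions. Read-out used CellTiter-Glo reagent with a 15 min room-temperature incubation before luminescence measurement; AUC and Z-AUC summarize the normalized responses.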

[5] = BET inhibitor-based combinations targeting novel dependencies in MECOM-rearranged (r) AML: HNT-34 cell line (AID 2202234); further: nearly all actives have a fitted effect of over 35% in size;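 on viability (% of control): plate controls were vehicle wells for no effect and cell-free wells for full effect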
Summary of the method: as §2

[6] = BET inhibitor-based combinations targeting novel dependencies in MECOM-rearranged (r) AML: UCSD-AML1 cell line (AID 2202235); further: nearly all actives have a fitted effect of over 40% in size;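 on viability (% of control): series mostly up to about 46 µM; plate controls were DMSO vehicle wells for no effect and blank wells for full effect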
Summary of the method: as §2

[7] = BET inhibitor-based combinations targeting novel dependencies in MECOM-rearranged (r) AML: AML-194 cell line (AID 2202237; further: nearly all actives have a fitted effect of over 40% in size;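 on viability (% of control): plate controls were vehicle wells for no effect and wells without cells for full effect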)
Summary of the method: as §1

[8] = BET inhibitor-based combinations targeting novel dependencies in MECOM-rearranged (r) AML: AML-191 cell line (AID 2202236; further: nearly all actives have a fitted effect of over 35% in size;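 on viability (% of control): plate controls were vehicle wells for no effect and wells without cells for full effect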)
Summary of the method: as §1
Potency means the concentration at half of the fitted maximal effect.

Chain of Cellular tumor antigen p53 (Homo sapiens) (P04637 whole entry, looked up): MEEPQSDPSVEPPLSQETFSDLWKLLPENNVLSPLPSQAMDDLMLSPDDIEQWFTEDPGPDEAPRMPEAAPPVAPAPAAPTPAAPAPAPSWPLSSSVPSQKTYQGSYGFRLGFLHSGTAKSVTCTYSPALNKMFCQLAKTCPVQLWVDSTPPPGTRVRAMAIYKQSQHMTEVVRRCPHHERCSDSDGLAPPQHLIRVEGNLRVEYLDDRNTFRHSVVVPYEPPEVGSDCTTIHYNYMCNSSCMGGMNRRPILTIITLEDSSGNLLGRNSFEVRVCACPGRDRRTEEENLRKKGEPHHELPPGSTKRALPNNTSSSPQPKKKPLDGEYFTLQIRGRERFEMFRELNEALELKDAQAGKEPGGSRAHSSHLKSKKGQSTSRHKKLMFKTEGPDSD

SMILES	activation [1]	viability [2]	Potency [3]	Potency [4]	Potency [5]	Potency [6]	Potency [7]	Potency [1]	Potency [2]	Potency [8]	viability (% of control) [3]	viability, % of control [4]	viability (% of control) [5]	viability (% of control) [6]	viability (% of control) [7]
C#C[C@]1(O)CC[C@H]2[C@@H]3CCc4cc(OC)ccc4[C@H]3CC[C@@]21C	-5.08%	117%	inactive	inactive	inactive	inactive	inactive								
C=CC(=O)Nc1cc2c(Nc3ccc(F)c(Cl)c3)ncnc2cc1OCCCN1CCOCC1			4.68 µM (active)	1.32 µM (active)	2.63 µM (active)	4.68 µM (active)	11.8 µM (active)	4.9 µM (active)	14.8 µM (active)						
CNC(=O)c1cc(Oc2ccc(NC(=O)Nc3cc(C(C)(C)C)nn3-c3ccc4ncccc4c3)c(F)c2)ccn1			23.5 µM (active)	0.0468 µM (active)	0.148 µM (active)	16.6 µM (active)	20.9 µM (active)	5.36 µM (active)	18.6 µM (active)						
O=C(NC(Cc1cc(=O)[nH]c2ccccc12)C(=O)O)c1ccc(Cl)cc1 (configuration not stated)	-0.837% and -7.77%	120%	inactive	inactive	inactive	inactive	inactive								
NCC1CCC(C(=O)O)CC1 (configuration not stated)	20.7%	115%	inactive	inactive	inactive	inactive	inactive			inactive					
CN1CCN2c3ncccc3Cc3ccccc3C2C1 (configuration not stated)	-22.2%	102%	inactive	inactive	inactive	inactive	inactive			inactive					
COC(=O)Nc1cc(Nc2cc(NC3CC3)c3ncc(C#N)n3n2)c(Cl)c(N2CCN(C)CC2)c1	-10.3%		3.32 µM (active)	0.833 µM (active)	1.32 µM (active)	2.63 µM (active)	2.63 µM (active)		2.95 µM (active)	2.63 µM (active)					
O=c1ccn([C@@H]2O[C@H](CO)[C@H](O)[C@@H]2F)c(=O)[nH]1	-22.6%	107%	inactive	inactive	inactive	inactive	inactive			inactive					
COC1CCC(C(=O)c2ccc3nc4c(cc3c2)CCCO4)CC1 (configuration not stated)	-1.02%	105%	inactive	inactive	inactive	inactive	inactive			inactive					
CN[C@H]1CCc2cc(OC)c(OC)c(OC)c2-c2ccc(OC)c(=O)cc21	7.86%		0.0934 µM (active)	0.105 µM (active)	0.0833 µM (active)	0.105 µM (active)	0.105 µM (active)		0.186 µM (active)	0.105 µM (active)					
COC(=O)Nc1nc2ccc(Sc3ccccc3)cc2[nH]1	-17.6% and 21.8%		0.742 µM (active)	0.934 µM (active)	0.525 µM (active)	0.468 µM (active)	0.417 µM (active)		1.18 µM (active)						
O=c1[nH]nc(Sc2ncc([N+](=O)[O-])s2)n1-c1ccc2c(c1)OCCO2	-12.9%		2.95 µM (active)	1.86 µM (active)	3.32 µM (active)	9.34 µM (active)	7.42 µM (active)		7.42 µM (active)	3.32 µM (active)					
Nc1ccn(C[C@@H](CO)OCP(=O)(O)O)c(=O)n1	-2.13%	113%									113% [at 8.46 µM]	126% [at 8.46 µM]	82.3% [at 8.46 µM]	104% [at 8.46 µM]	105% [at 8.46 µM]
COC1CCC(N(C(=O)C2CCC(C)CC2)c2cc(C3=CCCCC3)sc2C(=O)O)CC1 (configuration not stated)	-11.2%	113%	inactive	inactive	inactive	inactive	inactive			inactive					
NC(=O)c1cnc(N[C@@H]2CCCC[C@@H]2N)nc1Nc1cccc(-n2nccn2)c1			16.6 µM (active)	3.32 µM (active)	14.8 µM (active)	8.33 µM (active)	18.6 µM (active)	34.3 µM (active)	23.5 µM (active)	16.6 µM (active)					
NS(=O)(=O)c1cc2c(cc1Cl)NC(C(Cl)Cl)NS2(=O)=O (configuration not stated)	-14.1% and -9.47%	112%	16.6 µM (active)	inactive	inactive	inactive	inactive								
COc1ccc(S(=O)(=O)Nc2cc(-c3c(O)ccc4ccccc34)c(O)c3ccccc23)cc1	23.1%		2.63 µM (active)	0.833 µM (active)	1.66 µM (active)	3.72 µM (active)	1.66 µM (active)		11.8 µM (active)	1.86 µM (active)					
COc1c(N2CCNC(C)C2)c(F)cc2c(=O)c(C(=O)O)cn(C3CC3)c12 (configuration not stated)	12.6% and 24.5%	100%	inactive	inactive	inactive	inactive	inactive			inactive					
